Laboratory results published in PubChem BioAssay (EPA / NIEHS).
Values joined by “and” are separate entries in the source; they are usually repeats but may differ in a detail not shown here. Equal values may be shown once. Results filed as inconclusive are left out. The source holds several records for some structures; these can differ, active in one and inactive in another. Active and inactive are the calls of the source. Rule for the calls, unless noted: active = hit-call score of the fitted dose curve at least 0.9, where 1 is the maximum; inconclusive = response in the unintended direction; inactive = score below 0.9.

Key:
[1] = biological target: CCAAT/enhancer-binding protein beta (Homo sapiens) (UniProt P17676); assay: ATG_C_EBP_CIS: Attagene CIS-FACTORIAL HepG2 Assay for human CCAAT/Enhancer Binding Protein (C/EBP) beta (AID 2282927; active = hit-call score of the fitted dose curve at least 0.9, where 1 is the maximum; inactive = score below 0.9); settings: HepG2 Attagene cis-factorial transcription factor reporter; actives raise or lower the signal
CCAAT/enhancer-binding protein beta (Homo sapiens), sequence (P17676 whole entry, looked up): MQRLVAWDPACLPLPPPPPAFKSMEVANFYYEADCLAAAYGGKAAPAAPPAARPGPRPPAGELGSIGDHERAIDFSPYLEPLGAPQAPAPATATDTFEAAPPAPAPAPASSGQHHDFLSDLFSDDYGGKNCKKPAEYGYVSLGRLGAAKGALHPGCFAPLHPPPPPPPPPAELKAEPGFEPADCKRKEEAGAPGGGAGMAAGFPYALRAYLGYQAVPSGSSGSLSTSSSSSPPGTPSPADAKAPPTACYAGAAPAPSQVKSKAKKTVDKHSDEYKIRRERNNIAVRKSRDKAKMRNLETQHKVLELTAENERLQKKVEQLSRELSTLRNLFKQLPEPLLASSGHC
Procedure, shortened: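 HepG2 transiently transfected with multiplexed reporter units under cis-regulatory promoters reporting endogenous C/EBPb activity. After 24 h exposure, reporter mRNA assayed by RT-PCR, fluorescent labelling, HpaI digestion and capillary electrophoresis; bidirectional fitting versus DMSO.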

[2] = ATG_CMV_CIS: Attagene CIS-FACTORIAL HepG2 Assay for human CMV (Internal Marker) (AID 2282928; active = hit-call score of the fitted dose curve at least 0.9, where 1 is the maximum; inactive = score below 0.9;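 note: endpoint acts as a background internal control marker rather than a target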); settings: HepG2 CMV promoter reporter, transcription factor profiling; actives raise or lower the signal
Procedure, shortened: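 CMV internal-marker background readout in transiently transfected HepG2 cells bearing cis-regulated reporter units. Reporter mRNA is measured 24 h after dosing by RT-PCR and capillary electrophoresis, with bidirectional fitting against DMSO.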

[3] = ATG_DR4_LXR_CIS: Attagene CIS-FACTORIAL HepG2 Assay for human Liver X Receptor (LXR), DR4 submotif (AID 2282929; active = hit-call score of the fitted dose curve at least 0.9, where 1 is the maximum; inactive = score below 0.9); settings: HepG2 Attagene DR4 cis-reporter, mRNA transcription; actives raise or lower the signal
Procedure, shortened: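 HepG2 cells transiently transfected with cis-promoter-driven multiplexed reporter units (DR4 element) were dosed for 24 h. Reporter mRNA was quantified by RT-PCR, fluorescent primer extension, HpaI digestion and capillary electrophoresis; bidirectional fitting versus DMSO baseline.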

[4] = ATG_AP_2_CIS: Attagene CIS-FACTORIAL HepG2 Assay for human Activator Protein 2 (AP-2) (AID 2282932; active = hit-call score of the fitted dose curve at least 0.9, where 1 is the maximum; inactive = score below 0.9); settings: HepG2 AP-2 cis-reporter, Attagene transcription factor profiling; actives raise or lower the signal
Procedure, shortened: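 HepG2 cells transiently transfected with cis-element reporter units and exposed for 24 h. Reporter mRNA measured by RT-PCR, FAM labelling, HpaI digestion and capillary electrophoresis. Changes in either direction fitted relative to DMSO.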

[5] = ATG_BRE_CIS: Attagene CIS-FACTORIAL HepG2 Assay for human Bone Morphogenetic Protein (BMP) Response Element (BRE) (AID 2282933; active = hit-call score of the fitted dose curve at least 0.9, where 1 is the maximum; inactive = score below 0.9); settings: HepG2 BMP response element reporter, Attagene transcription factor profiling; actives raise or lower the signal
Procedure, shortened: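 Endogenous transcription factor activity at a BMP response element was monitored in transfected HepG2 cells 24 h after dosing. Fluorescent RT-PCR products were resolved by capillary electrophoresis, and activity was fitted in both directions versus DMSO.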

[6] = ATG_E_Box_CIS: Attagene CIS-FACTORIAL HepG2 Assay for human Enhancer Box (E-box) (AID 2282936; active = hit-call score of the fitted dose curve at least 0.9, where 1 is the maximum; inactive = score below 0.9); settings: HepG2 E-box cis-reporter transcription, actives raise or lower the signal
Procedure, shortened: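 HepG2 cells transiently transfected with multiplexed cis-element reporter units, dosed 24 h; reporter mRNA quantified by RT-PCR, 6-FAM labelling, HpaI digestion and capillary electrophoresis. E-box (USF1) signal fitted bidirectionally vs DMSO.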

[7] = ATG_M_61_CIS: Attagene CIS-FACTORIAL HepG2 Assay for M61 Transcription Factor (Internal Marker) (AID 2282937; active = hit-call score of the fitted dose curve at least 0.9, where 1 is the maximum; inactive = score below 0.9); settings: HepG2 Attagene CIS-FACTORIAL M61 internal marker reporter; actives raise or lower the signal
Procedure, shortened: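 HepG2 cells transiently transfected with cis-element-driven multiple reporter transcription units, dosed for 24 h. Reporter mRNA measured by RT-PCR, 6-FAM primer-extension labelling, HpaI digestion and capillary electrophoresis; bidirectional fit versus DMSO baseline.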

[8] = ATG_EGR_CIS: Attagene CIS-FACTORIAL HepG2 Assay for human Early Growth Response 1 (EGR1) (AID 2282938; active = hit-call score of the fitted dose curve at least 0.9, where 1 is the maximum; inactive = score below 0.9); settings: HepG2 Attagene CIS-FACTORIAL EGR reporter mRNA; actives raise or lower the signal
Procedure, shortened: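 HepG2 cells transiently transfected with cis-promoter-driven multiplexed reporter transcription units; reporter mRNA measured 24 h after compound dosing by RT-PCR, 6-FAM primer extension, HpaI digestion and capillary electrophoresis. Bidirectional fit versus DMSO baseline.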

[9] = ATG_Ets_CIS: Attagene CIS-FACTORIAL HepG2 Assay for human Erythroblast Transformation Specific (ETS) (AID 2282941; active = hit-call score of the fitted dose curve at least 0.9, where 1 is the maximum; inactive = score below 0.9); settings: HepG2 ETS cis-reporter transcription, actives raise or lower the signal
Procedure, shortened: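 HepG2 cells transfected with multiple cis-regulated reporter units measuring endogenous ETS-driven transcription, 24 h after dosing. Reporter mRNA quantified by RT-PCR with capillary electrophoresis; bidirectional fit relative to DMSO.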

[10] = CCTE_Harrill_HTTr_Viability_MCF7: CCTE's 6-hour Cell Viability Assessment for the High-Throughput Transcriptomics (HTTr) Platform, in MCF-7 cells cultured in DMEM + 10% fetal bovine serum, Harrill Lab (AID 2284010; active = hit-call score of the fitted dose curve at least 0.9, where 1 is the maximum; inactive = score below 0.9)
Procedure, shortened: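 Cells were dosed with chemicals in an eight-point dilution series, imaged 6 hours later for propidium iodide uptake, and the endpoint was analyzed by bidirectional fitting against DMSO as negative control.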

[11] = CCTE_Harrill_HTTr_Apoptosis_MCF7: CCTE's 6-hour Apoptosis Assessment for the High-Throughput Transcriptomics (HTTr) Platform, in MCF-7 cells cultured in DMEM + 10% fetal bovine serum, Harrill Lab (AID 2284011; active = hit-call score of the fitted dose curve at least 0.9, where 1 is the maximum; inactive = score below 0.9)
Procedure, shortened: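 Cells are dosed with test chemicals at eight concentrations and imaged 6 hours later for caspase-3/7 activity using a green fluorogenic detection reagent. Activity is fitted in both directions against DMSO controls.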

[12] = biological target: Estrogen receptor (Homo sapiens) (UniProt P03372); assay: NVS_NR_hER: NovaScreen (NVS) Nuclear Receptor Binding Assay for human Estrogen Receptor (ER) (AID 2283348)
Estrogen receptor (Homo sapiens), sequence (P03372 whole entry, looked up): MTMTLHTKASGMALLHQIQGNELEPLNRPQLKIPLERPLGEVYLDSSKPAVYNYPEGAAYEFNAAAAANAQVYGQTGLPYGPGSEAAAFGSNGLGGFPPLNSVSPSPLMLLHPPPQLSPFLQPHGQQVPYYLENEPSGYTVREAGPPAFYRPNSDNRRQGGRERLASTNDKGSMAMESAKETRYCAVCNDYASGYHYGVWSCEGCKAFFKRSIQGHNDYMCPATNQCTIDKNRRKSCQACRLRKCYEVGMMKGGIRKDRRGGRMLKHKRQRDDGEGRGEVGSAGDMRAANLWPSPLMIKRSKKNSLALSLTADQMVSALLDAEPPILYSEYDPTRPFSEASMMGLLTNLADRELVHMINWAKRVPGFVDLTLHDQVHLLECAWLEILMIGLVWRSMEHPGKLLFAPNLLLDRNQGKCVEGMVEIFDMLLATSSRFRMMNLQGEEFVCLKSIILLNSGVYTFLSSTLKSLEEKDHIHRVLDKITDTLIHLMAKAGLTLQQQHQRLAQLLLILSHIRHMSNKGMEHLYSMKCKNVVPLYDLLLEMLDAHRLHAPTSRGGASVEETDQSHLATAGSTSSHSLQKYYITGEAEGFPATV
Procedure, shortened: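 Radioligand competitive displacement binding to estrogen receptor from MCF7 extract, cell-free; 18 h after dosing, scintillation read-out. Primary screen in duplicate at 25 uM; actives followed up in concentration series; loss of signal vs DMSO.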

[13] = TOX21_p53_BLA_p2_viability: Viability Assessment in the Tox21 HCT-116 p53 Agonism Beta-lactamase Assay, Phase 2 (AID 2283591);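 note: actives lower the ATP signal meaning cytotoxicity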
Procedure, shortened: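 HCT116 p53-bla cells, 4000/well, dosed after 5 h plating (217-fold dilution of DMSO stocks) and incubated 16 h at 37C. Viability taken as cellular ATP by CellTiter-Glo luminescence after 30 min RT; signal loss marks cytotoxicity.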

[14] = biological target: Cellular tumor antigen p53 (Homo sapiens) (UniProt P04637); assay: TOX21_p53_BLA_p2_ratio: Tox21 HCT-116 p53 Agonism Beta-lactamase Assay, Ratio, Phase 2 (AID 2283592)
Cellular tumor antigen p53 (Homo sapiens), sequence (P04637 whole entry, looked up): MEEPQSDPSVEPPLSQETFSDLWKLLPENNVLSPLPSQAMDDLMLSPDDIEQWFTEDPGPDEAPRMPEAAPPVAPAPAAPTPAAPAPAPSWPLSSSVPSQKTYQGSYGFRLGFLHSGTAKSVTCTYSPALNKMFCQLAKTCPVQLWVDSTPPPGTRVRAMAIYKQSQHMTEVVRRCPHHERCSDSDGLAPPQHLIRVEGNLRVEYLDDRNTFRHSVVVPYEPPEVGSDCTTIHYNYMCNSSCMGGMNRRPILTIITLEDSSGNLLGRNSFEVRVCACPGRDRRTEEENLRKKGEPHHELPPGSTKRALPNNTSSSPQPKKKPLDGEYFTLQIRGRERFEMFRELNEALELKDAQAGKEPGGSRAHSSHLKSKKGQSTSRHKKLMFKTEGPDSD
Procedure, shortened: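 An inducible beta-lactamase reporter in HCT116 cells signals p53 pathway activation. After 16 h chemical exposure at 37C, cells load CCF4-AM substrate for 2 h at room temperature; activity is the cleaved/uncleaved emission ratio relative to DMSO.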

[15] = TOX21_p53_BLA_p3_viability: Viability Assessment in the Tox21 HCT-116 p53 Agonism Beta-lactamase Assay, Phase 3 (AID 2283593);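 note: cells exposed to compound for 16 h before reading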
Procedure, shortened: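 HCT116 cells, 4000/well, dosed 5 h after plating by pin transfer (217-fold dilution from DMSO stock) and incubated 16 h at 37C, 5% CO2. Viability read as ATP luminescence with CellTiter-Glo after 30 min at room temperature.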

[16] = biological target: Cellular tumor antigen p53 (Homo sapiens) (UniProt P04637); assay: TOX21_p53_BLA_p3_ratio: Tox21 HCT-116 p53 Agonism Beta-lactamase Assay, Ratio, Phase 3 (AID 2283596)
Procedure, shortened: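 HCT116 p53-bla cells (4000/well) given compound in DMSO (217-fold dilution) after 5 h, incubated 16 h at 37C. CCF4-AM substrate 2 h at room temperature; 460/530 nm emission ratio, gain fitted against DMSO.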

[17] = TOX21_p53_BLA_p4_viability: Viability Assessment in the Tox21 HCT-116 p53 Agonism Beta-lactamase Assay, Phase 4 (AID 2283597);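 note: hits lower the luminescence signal meaning cytotoxicity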
Procedure, shortened: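 Compound exposure of HCT116 cells lasts 16 h at 37C, 5% CO2, with DMSO stocks diluted 217-fold. Cellular ATP is then quantified by CellTiter-Glo luminescence after 30 min at room temperature.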

[18] = biological target: Cellular tumor antigen p53 (Homo sapiens) (UniProt P04637); assay: TOX21_p53_BLA_p5_ratio: Tox21 HCT-116 p53 Agonism Beta-lactamase Assay, Ratio, Phase 5 (AID 2283599)
Procedure, shortened: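 HCT-116 p53-bla cells (4000/well) plated 5 h, dosed with compound (217-fold DMSO dilution) for 16 h at 37 C; CCF4-AM substrate 2 h at room temperature. Activity is the 460/530 nm emission ratio (405 nm excitation), fitted in gain-of-signal direction versus DMSO.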

[19] = TOX21_p53_BLA_p5_viability: Viability Assessment in the Tox21 HCT-116 p53 Agonism Beta-lactamase Assay, Phase 5 (AID 2283600)
Procedure, shortened: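 Counter-readout for cytotoxicity: ATP-dependent luminescence from CellTiter-Glo, read in the beta-lactamase wells after 30 min at RT, following a 16 h compound exposure at 37C.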

[20] = biological target: Cellular tumor antigen p53 (Homo sapiens) (UniProt P04637); assay: TOX21_p53_BLA_p4_ratio: Tox21 HCT-116 p53 Agonism Beta-lactamase Assay, Ratio, Phase 4 (AID 2283601)
Procedure, shortened: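 HCT-116 p53 beta-lactamase reporter cells (4000/well) preincubated 5 h, then compound (217-fold dilution of DMSO stock) for 16 h at 37C. CCF4-AM substrate added 2 h at room temperature; 460/530 nm emission ratio fitted upward versus DMSO.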

Measured: AC50

COc1ccc2ccccc2c1
inactive: [1] | [2] | [3] | [4] | [5] | [6] | [7] | [8] | [9] | [10] | [11]

O=[N+]([O-])c1ccc(ON=Cc2cc(Br)c(O)c(Br)c2)c([N+](=O)[O-])c1
active: [14] 79 µM | [15] 34.4 µM | [16] 8.26 µM | [18] 13.8 µM | [20] 75.9 µM
inactive: [12] | [13] | [17] | [19]

CC1=CCCC(C)(C)C12CCC(C)O2 (stereo not given)
inactive: [1] | [2] | [3] | [4] | [5] | [6] | [7] | [8] | [9] | [14] | [16] | [17] | [18] | [19] | [20]

COc1ccc(C(=O)c2ccccc2O)c(O)c1
inactive: [14] | [16] | [17] | [18] | [19] | [20] | [10] | [11]

CC(=O)O[C@]1(C(C)=O)CC[C@H]2[C@@H]3C=C(C)C4=CC(=O)CC[C@]4(C)[C@H]3CC[C@@]21C
inactive: [12] | [13] | [14] | [15] | [16] | [18] | [19] | [20] | [10] | [11]

CN(C)CCC(c1ccc(Cl)cc1)c1ccccn1 (stereo not given)
inactive: [1] | [2] | [3] | [4] | [5] | [6] | [7] | [8] | [9] | [13] | [15] | [16] | [17] | [19] | [10] | [11]

Cc1c(C(N)=O)cc([N+](=O)[O-])cc1[N+](=O)[O-]
inactive: [13] | [16] | [18] | [19] | [20]

CC1=C(CC=O)C(C)(C)CCC1
inactive: [1] | [2] | [3] | [4] | [5] | [6] | [7] | [8] | [9] | [13] | [14] | [16] | [18] | [19] | [20]

CCCCCCCCCCCCCC
inactive: [1] | [2] | [3] | [4] | [5] | [6] | [7] | [8] | [9] | [13] | [16] | [18] | [20] | [10] | [11]

CC1(O)CSC(C)(O)CS1 (stereo not given)
inactive: [12] | [13] | [14] | [15] | [16] | [18] | [19] | [20]

CCC(C)NC(N)=O (stereo not given)
inactive: [1] | [2] | [3] | [4] | [5] | [6] | [7] | [8] | [9] | [14] | [16] | [17]

CC(C)C1OCCN1CCOC(=O)NCCCCCCNC(=O)OCCN1CCOC1C(C)C (stereo not given)
inactive: [13] | [14] | [15] | [17] | [18] | [19] | [20]

COC(=O)c1ccccc1
inactive: [1] | [2] | [3] | [4] | [5] | [6] | [7] | [8] | [9] | [13] | [14] | [15] | [16] | [17] | [18] | [19] | [20]

CCCCCCCCCCC1CO1 (stereo not given)
inactive: [1] | [2] | [3] | [4] | [5] | [6] | [7] | [8] | [9] | [14] | [16] | [20]

Nc1nc(N)c2nc(-c3ccccc3)c(N)nc2n1
inactive: [12] | [13] | [14] | [15] | [16] | [17] | [19] | [10] | [11]
active: [13] 85.6 µM | [14] 32.3 µM and 16.7 µM | [16] 33.5 µM | [18] 17.5 µM and 38.9 µM and 28 µM | [20] 26.9 µM and 21.1 µM and 29.1 µM

CC(C)CC(=O)C1C(=O)c2ccccc2C1=O
inactive: [12] | [13] | [16] | [18] | [19] | [20]

Oc1ccc2c(c1)Cc1ccccc1-2
inactive: [10] | [11]
active: [12] 25 µM

COc1cc(C(=S)N2CCOCC2)cc(OC)c1OC
inactive: [13] | [14]
